PubChem BioAssay
Active and inactive are the calls of the source.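 The calls were made as follows: active = at least 20% inhibition of 6-phosphogluconate dehydrogenase activity; inactive = the rest.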

These compounds were tested against 6-phosphogluconate dehydrogenase, decarboxylating (Homo sapiens) (UniProt P52209) (assay: 6PGD enzyme inhibitors, primary screen, biochemical, human, recombinant enzyme, NADPH absorbance (AID 1159550)). Details: recombinant 6PGD, NADPH absorbance 341 nm; at 10 µM; hits give high values.
Chain of 6-phosphogluconate dehydrogenase, decarboxylating (Homo sapiens) (P52209 whole entry, looked up): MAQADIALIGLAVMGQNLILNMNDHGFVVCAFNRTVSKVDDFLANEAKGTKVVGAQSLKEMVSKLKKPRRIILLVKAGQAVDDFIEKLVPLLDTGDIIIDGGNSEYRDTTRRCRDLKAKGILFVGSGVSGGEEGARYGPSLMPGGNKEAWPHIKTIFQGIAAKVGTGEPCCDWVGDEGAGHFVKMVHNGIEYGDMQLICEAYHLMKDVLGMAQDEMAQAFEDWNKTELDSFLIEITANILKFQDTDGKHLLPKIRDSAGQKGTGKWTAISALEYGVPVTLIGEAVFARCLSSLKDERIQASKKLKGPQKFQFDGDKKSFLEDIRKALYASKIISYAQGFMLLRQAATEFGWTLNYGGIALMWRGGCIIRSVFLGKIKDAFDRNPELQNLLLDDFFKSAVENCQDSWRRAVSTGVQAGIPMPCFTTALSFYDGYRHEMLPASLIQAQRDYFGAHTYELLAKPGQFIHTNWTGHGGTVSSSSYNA

inhibition, inactive:
CC(C)=CCC[C@](C)(O)C1CC=C(C)CC1 (some centres undefined) 1.33%
COc1cc(O)cc(/C=C/c2ccccc2)c1 10.9%
COc1ccc(-c2c(O)c3c(OC)c4c(cc3oc2=O)OC(C)(C)CC4)cc1 1.85%
CC(C)[C@@H](C)/C=C/[C@@H](C)[C@H]1CC[C@H]2C3=CCC4CC(=O)CC[C@]4(C)[C@H]3CC[C@]12C (some centres undefined) 2.32%
COc1ccc(-c2c(OC)c3c(OC)c4c(cc3oc2=O)OC(C)(C)C=C4)cc1 5.26%
Nc1ncnc2c1ncn2C1CC(O)C(CO)O1 (centres undefined) 2.59%
COc1ccc(C(C)C(=O)c2ccc(O)cc2O)cc1 (centres undefined) 10.6%
Cc1cc(=O)c2c(O)c3c(cc2o1)OC(C)(C)CC3 3.81%
CC(C)c1ccc2c(c1)CC[C@@]1(C)[C@](C)(C(N)=O)CCC[C@]21C 18%
CC(=O)Oc1ccc2c(c1C(C)C)CCC1C(C)(C)CCCC21C (centres undefined) 2.45%
O=C(O[C@@H]1Cc2c(O)cc(O)cc2O[C@@H]1c1cc(O)c(=O)c2c(O)c(O)cc([C@H]3Oc4cc(O)cc(O)c4C[C@H]3O)c2c1)c1cc(O)c(O)c(O)c1 8.68%
CC(=O)C1CCC2C3CC=C4CC(O)CCC4(C)C3CCC12C (centres undefined) -15.3%
CC(C)(O)[C@@H]1Cc2cc3ccc(=O)oc3cc2O1 -0.979%
CCCC(=O)OC1(C(=O)CO)CCC2C3CCC4=CC(=O)CCC4(C)C3C(O)CC21C (centres undefined) -0.0758%
